This is one part of a sample in which hits are shown more often than they occur.
Vaccinia pol inh: vaccinia E9 polymerase processive synthesis inhibitors, primary screen, biochemical, absorbance | normalized absorbance, % (test concentration not listed) | hit rate 0.94% among 46,000 | AID 493162, 2011 | in vitro processive DNA synthesis, absorbance read-out; active compounds read low; in the data active = normalized absorbance mostly below about 85%, no sharp cut-off; inactive = mostly above about 86%
Starred values were filed as active, the others as inactive.

SMILES	Vaccinia pol inh
CCSC1=C(C#N)C(=O)NC(/C=C/c2ccccc2)S1 (configuration not stated)	108.1
Cc1cn(C(=O)c2ccc(Cl)cc2Cl)c(C)n1	100.6
c1ccc2sc(CCc3nc4ccccc4s3)nc2c1	98.5
COC(=O)c1cc2sccc2n1C(C)C(=O)Nc1ccccc1OC (configuration not stated)	98.6
CC(=O)OCc1ccccc1Sc1ccccc1C(=O)Nc1ccccc1	96.9
COc1ccc(Cc2nc(-c3ccc(Br)cc3)no2)cc1	94.5
COC(=O)CSC1=C(C#N)C(=O)NC(c2ccccc2O)S1 (configuration not stated)	90.7
Cc1ccc(C(=O)CSc2cccc[n+]2[O-])cc1	76.8
O=C(O)c1oc2ccc(Br)cc2c1-n1cccc1	66.6*
COc1cc(/C=C2\SC(=S)N(C(C(=O)O)C(C)C)C2=O)cc(OC)c1O (configuration not stated)	99.6
O=C(Cc1ncc(C(F)(F)F)cc1Cl)NCC1CCCO1 (configuration not stated)	82.6
O=C1CSc2nnc(-c3ccccc3Br)n2N1	91.7
Cc1cc(C)nc(NC(N)=NCCc2c[nH]c3ccccc23)n1	84.9*
CN1C2CC[C@@H]1CC(OC(=O)[C@H](CO)c1ccccc1)C2 (some centres not stated)	100.2
CC(=O)Oc1c(Sc2ccccc2)c(C)nn1-c1ccccc1	76.7*
CCOC(=O)c1oc2ccccc2c1NC(=O)c1ccccc1	91.5
COC(CNC(=O)c1cccc2c1C(=O)N(Cc1cccnc1)C2)OC	97.1
CC1CCN(c2cc(N(C)C)c3noc4c3c2C(=O)c2ccccc2-4)CC1	69.9*
CCOC(=O)C1CCCN(Cc2ccccc2)C1 (configuration not stated)	100.2
c1ccc(-c2nc(NCc3cccnc3)c3ccccc3n2)cc1	101.5
Cc1csc(Nc2ccccc2)n1	101.1
CN(C)CC(O)Cn1c2ccc(Br)cc2c2cc(Br)ccc21 (configuration not stated)	26.6*
O=C(Cn1c2ccccc2c2cn[nH]c(=O)c21)NCc1cccnc1	92.9
N#CC1(c2cccc(Br)c2)C(=O)Nc2ccccc21 (configuration not stated)	79.0
COC(=O)c1cc2ccc3c(c2oc1=O)CN(Cc1ccccc1)CO3	105.0
SMILES	Vaccinia pol inh
O=C(O)[C@H](Cc1ccccc1)N1C(=O)c2ccncc2C1=O	93.0
Cn1cccc1C(C#N)c1cccc(F)c1C#N (configuration not stated)	91.9
NNC(=O)c1csc(Cc2c(Cl)cccc2Cl)n1	95.7
N#Cc1ccc(OCc2nnc3n2CCCCC3)cc1	103.5
Cc1c(N=Cc2cc(Br)cc(Br)c2O)cccc1C(=O)O	44.9*
Cc1ccc(CSc2nc3ccccc3c(=O)n2Cc2ccccc2)cc1	102.1
COc1ccc(Cc2nccc3cc(OC)c(OC)cc23)cc1OC	97.0
C=C[C@H]1CN2CC[C@H]1C[C@@H]2[C@H](O)c1ccnc2ccc(OC)cc12	103.3
CC1CCN(C(=O)c2cc3c(s2)-c2ccc(Cl)cc2SC3)CC1	95.8
COC(=O)c1c(N)sc2c1CCC(C(C)(C)C)C2 (configuration not stated)	100.7
CCCCC[C@@H](/C=C/C=C\CCCCCCCC(=O)O)OO	92.4
Nc1ncnc2nc(N3CCOCC3)ncc12	96.1
CCC(=O)Oc1ccc(N2C(=O)CCC2=O)cc1	99.8
COc1ccc(Nc2cc(C(=O)NCCc3ccccc3)c3ccccc3n2)cc1	98.8
CCCC(=O)Oc1c(Sc2ccccc2)c(C)nn1-c1ccccc1	85.9
CN(C)C=NC(=O)c1ccc(-c2cccs2)s1	80.2*
CC(=C\c1ccccc1)/C=C1/SC(=O)NC1=O	99.3
CCOC(=O)c1ccc(N2N=C(C(F)(F)F)/C(=C/C=C/c3ccco3)C2=O)cc1	99.6
Cc1ccc2oc(-c3ccccc3)cc(=NCCN(C)C)c2c1	30.3*
COc1cc(C=Nc2ccc(O)cc2)ccc1OC(=O)CC1SC(=O)NC1=O (configuration not stated)	99.9
CCSc1nc(C)c2cc(OC)ccc2n1	100.2
CN1CCN(c2cc(-c3ccncc3)nc3ccccc23)CC1	83.0
O=C1CC(Sc2ccc3ccccc3c2)C2COC1O2 (configuration not stated)	36.1*
COc1ccc(Cl)cc1Nc1nc(N)nc(CC(=O)CSc2nc3ccccc3s2)n1	100.4
Nc1sc(-c2ccccc2)c(Cc2ccccc2)c1C(=O)O	90.2*
SMILES	Vaccinia pol inh
O=c1c2ccccc2nc(SCc2c(F)cccc2F)n1Cc1ccccc1	76.3*
CC(=O)/C(C#N)=C(\N=C\N(C)C)SCc1c(Cl)cccc1Cl	102.2
COC(=O)CCC(=O)Nc1sc2c(c1C(=O)OC)CCCC2	86.1
CC1(C)CC(=O)C(C(=S)Nc2ccccc2)C(=O)C1	99.5
Cc1cccc(C)c1NC(=O)CC(NCc1ccco1)C(=O)O (configuration not stated)	101.6
C[n+]1ccc(/C=C/c2ccccc2O)c2ccccc21	99.9
O=C(/C=C/c1ccc(-c2cccs2)s1)N1CCSCC1	95.3
CC(=O)N(c1ccc(C(F)(F)F)cc1)S(=O)(=O)c1ccc(N2C(=O)CCC2=O)cc1	102.4
COC(=O)c1ccc(NC(=S)N(C(C)C)C(C)C)cc1	94.9
COc1ccc(OCc2nnc(N)s2)cc1	101.6
Nc1cccc(C2=NCCN2)c1	99.3
COC(=O)c1ccc(-n2c(C)ccc2C)cc1	98.2
CC(C)Cn1c2ccccc2c2ccccc21	98.5
CCOC(=O)c1[nH]ncc1Sc1ccc(Cl)cc1	101.4
CC12CN3CC(C)(CN(C1)C3C1CCCCC1)C2=O (configuration not stated)	100.0
COc1ccc(CC(=O)N2CCc3ccccc32)cc1	100.6
Cc1ccc2oc(-c3ccccc3)c(C(=O)O)c(=O)c2c1	87.4
CCOc1ccc(NC(=O)CCOc2ccccc2)cc1	99.4
O=C(CSC1=NCCc2ccccc21)c1ccc(-c2ccccc2)cc1	69.0*
O=C(COc1ccc2ccccc2c1)NCc1ccc2c(c1)OCO2	106.3
O=C1NC(=O)/C(=C\c2ccccc2)S1	74.1*
CCOc1ccc2nc(Nc3nc(O)cc(=O)[nH]3)nc(C)c2c1	99.8
O=C(O)c1ccc2c(c1)NC(=O)C1CCCN21 (configuration not stated)	47.5*
O=C1NC(=Nc2cccc(C(=O)O)c2)S/C1=C/c1ccc(-c2ccc(C(=O)O)cc2)o1	28.6*
CCN1CCN(CCCNC(=O)c2cc3cc4ccc(Cl)cc4nc3o2)CC1	93.5
SMILES	Vaccinia pol inh
Cc1nc(Nc2ccccc2)sc1C(=O)c1cc2ccccc2s1	96.0
NCC(O)c1ccc2ccccc2c1 (configuration not stated)	93.2
COc1cc(C(=O)NCCC(=O)NC2CCCc3ccccc32)cc(OC)c1OC (configuration not stated)	88.3
C=C1c2cccc(O)c2C(O)=C2C(=O)[C@]3(O)C(O)=C(C(N)=O)C(=O)[C@@H](N(C)C)[C@@H]3[C@@H](O)[C@H]12	55.2*
O=C(O)C1C2CC=CC2c2cc(Cl)cc3c2N1CC1CC=CC31 (configuration not stated)	100.0
Cc1sc(/N=C/c2c[nH]c3ccccc23)c(C#N)c1C	92.0
Cc1ccc(C2=NNC(c3cccc(C)n3)S2)cc1 (configuration not stated)	99.4
CCOc1ccccc1N(C)S(=O)(=O)c1ccc2[nH]c(=O)ccc2c1	102.4
COc1ccc2oc(-c3ccccc3)cc(=O)c2c1	77.3
C[n+]1ccc(/C=C\c2ccco2)c2ccccc21	90.9
